# Data: the supplement of paper PMC4466140
# Experiments:
# Experiment in all cases: SPOT peptide array binding signal intensity (averaged, normalized) (arbitrary units (background-subtracted, floor 0; scale differs between SH3 domains)); higher = stronger binding of the SH3 domain to the peptide
# AgAbp1 = molecular target: AgAbp1
# In short: (§1)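 Detection of bound protein relied on anti-GST antibody, an HRP anti-mouse secondary and luminol, with imaging and quantification in Genespotter. The bound protein was GST-fused SH3 domains from four yeast species, incubated at 10 μg/ml overnight at 4°C in TBS-based blocking buffer on cellulose membranes carrying synthetic 15-mer peptides with cysteines replaced by serines. Binding signal is normalized, background-subtracted spot intensity averaged over replicates, in arbitrary units that differ between domains.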
# AgBbc1 = molecular target: AgBbc1
# In short: as §1
# AgBem1-D1 = molecular target: AgBem1-D1
# In short: as §1
# AgBzz1-D1 = molecular target: AgBzz1-D1
# In short: as §1
# AgBzz1-D2 = molecular target: AgBzz1-D2
# In short: as §1
# AgCyk3 = molecular target: AgCyk3
# In short: as §1
# AgFus1 = molecular target: AgFus1
# In short: as §1
# AgHof1 = molecular target: AgHof1
# In short: as §1
# AgHse1 = molecular target: AgHse1
# In short: as §1
# AgLsb1 = molecular target: AgLsb1
# In short: as §1
# AgLsb4 = molecular target: AgLsb4
# In short: as §1
# AgMyo5 = molecular target: AgMyo5
# In short: as §1
# AgNbp2 = molecular target: AgNbp2
# In short: as §1
# AgRvs167 = molecular target: AgRvs167
# In short: as §1
# AgSho1 = molecular target: AgSho1
# In short: as §1
# AgSla1-D1-D2 = molecular target: AgSla1-D1-D2
# In short: as §1
# AgSla1-D3 = molecular target: AgSla1-D3
# In short: as §1
# CaAbp1-D1 = molecular target: CaAbp1-D1
# In short: as §1
# CaAbp1-D2 = molecular target: CaAbp1-D2
# In short: as §1
# CaBbc1 = molecular target: CaBbc1
# In short: as §1
# CaBem1-D1 = molecular target: CaBem1-D1
# In short: as §1
# CaBzz1-D1 = molecular target: CaBzz1-D1
# In short: as §1
# CaBzz1-D2 = molecular target: CaBzz1-D2
# In short: as §1
# CaCyk3 = molecular target: CaCyk3
# In short: as §1
# CaFus1 = molecular target: CaFus1
# In short: as §1
# CaHof1 = molecular target: CaHof1
# In short: as §1
# CaHse1 = molecular target: CaHse1
# In short: as §1
# CaLsb1 = molecular target: CaLsb1
# In short: as §1
# CaLsb4 = molecular target: CaLsb4
# In short: as §1
# CaMyo5 = molecular target: CaMyo5
# In short: as §1
# CaNbp2 = molecular target: CaNbp2
# In short: as §1
# CaRvs167 = molecular target: CaRvs167
# In short: as §1
# CaRvs167-3 = molecular target: CaRvs167-3
# In short: as §1
# CaSho1 = molecular target: CaSho1
# In short: as §1
# CaSla1-D1-D2 = molecular target: CaSla1-D1-D2
# In short: as §1
# CaSla1-D3 = molecular target: CaSla1-D3
# In short: as §1
# ScAbp1 = molecular target: ScAbp1
# In short: as §1
# ScBbc1 = molecular target: ScBbc1
# In short: as §1
# ScBem1-D1 = molecular target: ScBem1-D1
# In short: as §1
# ScBzz1-D1 = molecular target: ScBzz1-D1
# In short: as §1
# ScBzz1-D2 = molecular target: ScBzz1-D2
# In short: as §1
# ScCyk3 = molecular target: ScCyk3
# In short: as §1
# ScFus1 = molecular target: ScFus1
# In short: as §1
# ScHof1 = molecular target: ScHof1
# In short: as §1
# ScHse1 = molecular target: ScHse1
# In short: as §1
# ScLsb1 = molecular target: ScLsb1
# In short: as §1
# ScLsb2 = molecular target: ScLsb2
# In short: as §1
# ScLsb3 = molecular target: ScLsb3
# In short: as §1
# ScLsb4 = molecular target: ScLsb4
# In short: as §1
# ScMyo3 = molecular target: ScMyo3
# In short: as §1
# ScMyo5 = molecular target: ScMyo5
# In short: as §1
# ScNbp2 = molecular target: ScNbp2
# In short: as §1
# ScPex13 = molecular target: ScPex13
# In short: as §1
# ScRvs167 = molecular target: ScRvs167
# In short: as §1
# ScSho1 = molecular target: ScSho1
# In short: as §1
# ScSla1-D1-D2 = molecular target: ScSla1-D1-D2
# In short: as §1
# ScSla1-D3 = molecular target: ScSla1-D3
# In short: as §1
# SpAbp1-D1 = molecular target: SpAbp1-D1
# In short: as §1
# SpBbc1 = molecular target: SpBbc1
# In short: as §1
# SpBzz1-D1 = molecular target: SpBzz1-D1
# In short: as §1
# SpBzz1-D2 = molecular target: SpBzz1-D2
# In short: as §1
# SpCyk3 = molecular target: SpCyk3
# In short: as §1
# SpHof1 = molecular target: SpHof1
# In short: as §1
# SpHof1-2 = molecular target: SpHof1-2
# In short: as §1
# SpHof1-3 = molecular target: SpHof1-3
# In short: as §1
# SpHse1 = molecular target: SpHse1
# In short: as §1
# SpLsb1 = molecular target: SpLsb1
# In short: as §1
# SpLsb4 = molecular target: SpLsb4
# In short: as §1
# SpMyo1 = molecular target: SpMyo1
# In short: as §1
# SpNbp2 = molecular target: SpNbp2
# In short: as §1
# SpPex13 = molecular target: SpPex13
# In short: as §1
# SpRvs167 = molecular target: SpRvs167
# In short: as §1
# SpSla1-D1-D2 = molecular target: SpSla1-D1-D2
# In short: as §1
# SpSla1-D3 = molecular target: SpSla1-D3
# In short: as §1
binder,measurement,setting,value
SSSSSPPPLPTRRDH,SPOT peptide array binding signal intensity,AgAbp1,≤ 0
same,SPOT peptide array binding signal intensity,AgBbc1,364
same,SPOT peptide array binding signal intensity,AgBem1-D1,2
same,SPOT peptide array binding signal intensity,AgBzz1-D1,26
same,SPOT peptide array binding signal intensity,AgBzz1-D2,19.5
same,SPOT peptide array binding signal intensity,AgCyk3,1.5
same,SPOT peptide array binding signal intensity,AgFus1,15.5
same,SPOT peptide array binding signal intensity,AgHof1,59
same,SPOT peptide array binding signal intensity,AgHse1,18.5
same,SPOT peptide array binding signal intensity,AgLsb1,180
same,SPOT peptide array binding signal intensity,AgLsb4,6800
same,SPOT peptide array binding signal intensity,AgMyo5,586
same,SPOT peptide array binding signal intensity,AgNbp2,16
same,SPOT peptide array binding signal intensity,AgRvs167,627
same,SPOT peptide array binding signal intensity,AgSho1,19
same,SPOT peptide array binding signal intensity,AgSla1-D1-D2,≤ 0
same,SPOT peptide array binding signal intensity,AgSla1-D3,≤ 0
same,SPOT peptide array binding signal intensity,CaAbp1-D1,7.5
same,SPOT peptide array binding signal intensity,CaAbp1-D2,≤ 0
same,SPOT peptide array binding signal intensity,CaBbc1,378
same,SPOT peptide array binding signal intensity,CaBem1-D1,4
same,SPOT peptide array binding signal intensity,CaBzz1-D1,139
same,SPOT peptide array binding signal intensity,CaBzz1-D2,≤ 0
same,SPOT peptide array binding signal intensity,CaCyk3,2
same,SPOT peptide array binding signal intensity,CaFus1,26
same,SPOT peptide array binding signal intensity,CaHof1,24.5
same,SPOT peptide array binding signal intensity,CaHse1,114
same,SPOT peptide array binding signal intensity,CaLsb1,19.5
same,SPOT peptide array binding signal intensity,CaLsb4,8630
same,SPOT peptide array binding signal intensity,CaMyo5,6.5
same,SPOT peptide array binding signal intensity,CaNbp2,24.5
same,SPOT peptide array binding signal intensity,CaRvs167,1510
same,SPOT peptide array binding signal intensity,CaRvs167-3,7.25
same,SPOT peptide array binding signal intensity,CaSho1,6.5
same,SPOT peptide array binding signal intensity,CaSla1-D1-D2,76
same,SPOT peptide array binding signal intensity,CaSla1-D3,3.25
same,SPOT peptide array binding signal intensity,ScAbp1,≤ 0
same,SPOT peptide array binding signal intensity,ScBbc1,4
same,SPOT peptide array binding signal intensity,ScBem1-D1,≤ 0
same,SPOT peptide array binding signal intensity,ScBzz1-D1,≤ 0
same,SPOT peptide array binding signal intensity,ScBzz1-D2,12
same,SPOT peptide array binding signal intensity,ScCyk3,1
same,SPOT peptide array binding signal intensity,ScFus1,20
same,SPOT peptide array binding signal intensity,ScHof1,9.75
same,SPOT peptide array binding signal intensity,ScHse1,15
same,SPOT peptide array binding signal intensity,ScLsb1,1340
same,SPOT peptide array binding signal intensity,ScLsb2,349
same,SPOT peptide array binding signal intensity,ScLsb3,5910
same,SPOT peptide array binding signal intensity,ScLsb4,7200
same,SPOT peptide array binding signal intensity,ScMyo3,460
same,SPOT peptide array binding signal intensity,ScMyo5,166
same,SPOT peptide array binding signal intensity,ScNbp2,≤ 0
same,SPOT peptide array binding signal intensity,ScPex13,1560
same,SPOT peptide array binding signal intensity,ScRvs167,2180
same,SPOT peptide array binding signal intensity,ScSho1,26.5
same,SPOT peptide array binding signal intensity,ScSla1-D1-D2,51
same,SPOT peptide array binding signal intensity,ScSla1-D3,10
same,SPOT peptide array binding signal intensity,SpAbp1-D1,22.5
same,SPOT peptide array binding signal intensity,SpBbc1,13
same,SPOT peptide array binding signal intensity,SpBzz1-D1,406
same,SPOT peptide array binding signal intensity,SpBzz1-D2,9.75
same,SPOT peptide array binding signal intensity,SpCyk3,2
same,SPOT peptide array binding signal intensity,SpHof1,8.75
same,SPOT peptide array binding signal intensity,SpHof1-2,54.5
same,SPOT peptide array binding signal intensity,SpHof1-3,8.75
same,SPOT peptide array binding signal intensity,SpHse1,35
same,SPOT peptide array binding signal intensity,SpLsb1,1530
same,SPOT peptide array binding signal intensity,SpLsb4,6770
same,SPOT peptide array binding signal intensity,SpMyo1,308
same,SPOT peptide array binding signal intensity,SpNbp2,6
same,SPOT peptide array binding signal intensity,SpPex13,6.5
same,SPOT peptide array binding signal intensity,SpRvs167,2880
same,SPOT peptide array binding signal intensity,SpSla1-D1-D2,11
same,SPOT peptide array binding signal intensity,SpSla1-D3,9.5
